Measurements reported in publication PMC4336329 (PLoS ONE, 2015).
The campaign covered roughly 310,000 compounds. About 14,000 (4.5%) showed an effect of 50% or more. The effect is printed as a negative number. The sample as a whole holds a higher share of strong results than the screen did.

target: human ether-à-go-go-related gene (hERG) potassium channel (human, UniProt Q12809); assay: primary screen, population patch clamp on CHO cells stably expressing hERG; higher = less effect of the substance
Sequence (Q12809 whole entry, looked up): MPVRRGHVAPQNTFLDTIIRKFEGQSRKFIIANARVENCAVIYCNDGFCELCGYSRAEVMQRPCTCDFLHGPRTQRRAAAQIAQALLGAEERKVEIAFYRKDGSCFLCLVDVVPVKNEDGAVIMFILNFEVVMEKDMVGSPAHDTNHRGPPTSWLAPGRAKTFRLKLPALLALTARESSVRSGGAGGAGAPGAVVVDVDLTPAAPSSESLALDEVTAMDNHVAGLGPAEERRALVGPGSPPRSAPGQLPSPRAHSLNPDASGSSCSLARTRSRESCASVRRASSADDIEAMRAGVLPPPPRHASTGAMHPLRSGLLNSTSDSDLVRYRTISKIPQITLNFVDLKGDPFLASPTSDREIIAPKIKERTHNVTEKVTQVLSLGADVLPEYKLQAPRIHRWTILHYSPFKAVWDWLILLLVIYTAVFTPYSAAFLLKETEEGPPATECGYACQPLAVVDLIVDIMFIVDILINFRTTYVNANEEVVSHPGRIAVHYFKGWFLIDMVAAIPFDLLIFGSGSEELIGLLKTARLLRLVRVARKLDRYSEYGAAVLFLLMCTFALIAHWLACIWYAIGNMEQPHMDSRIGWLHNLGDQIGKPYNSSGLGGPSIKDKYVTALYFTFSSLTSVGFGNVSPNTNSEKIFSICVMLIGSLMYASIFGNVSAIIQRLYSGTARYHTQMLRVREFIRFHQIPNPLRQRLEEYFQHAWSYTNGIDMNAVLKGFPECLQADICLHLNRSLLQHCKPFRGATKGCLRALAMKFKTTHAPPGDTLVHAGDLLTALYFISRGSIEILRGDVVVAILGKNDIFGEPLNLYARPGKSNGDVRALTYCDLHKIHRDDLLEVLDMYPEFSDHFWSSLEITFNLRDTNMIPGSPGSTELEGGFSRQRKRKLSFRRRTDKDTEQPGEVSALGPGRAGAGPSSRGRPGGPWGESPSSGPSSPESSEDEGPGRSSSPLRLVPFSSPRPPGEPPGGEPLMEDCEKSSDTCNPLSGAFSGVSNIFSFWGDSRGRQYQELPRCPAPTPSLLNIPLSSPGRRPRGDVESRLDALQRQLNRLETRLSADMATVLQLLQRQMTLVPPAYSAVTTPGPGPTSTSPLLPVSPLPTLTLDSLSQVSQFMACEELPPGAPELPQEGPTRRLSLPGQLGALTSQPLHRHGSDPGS
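Also: peak tail current of the secondary pulse compared with the same well before compound.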

Compound	hERG current change (%, negative = inhibition) at 10uM
Nc1nc(NCc2ccco2)nc(N2CCN(Cc3ccccc3)CC2)c1[N+](=O)[O-]	-41.9%
CCOCCn1c(COc2ccccc2)nc2ccccc21	-33.6%
Cc1ccc(-n2ncc3c2CCCC3NC(=O)c2ocnc2C)cc1C (stereo not shown)	1.26%
Cc1ccc2c(c1)N(CC(=O)N1CCCC1)C(=O)C(C)O2 (stereo not shown)	19.4%
O=C(c1cc(COc2ccc(F)cc2Cl)on1)N1CCN(c2cnccn2)CC1	-46.9%
CCOC(=O)c1[nH]c2ccc(C)cc2c1N=C(C)N(C)C	-9.99%
CCOC(=O)C1CCCN(S(=O)(=O)c2ccc(Br)c(OC)c2)C1 (stereo not shown)	-14.3%
Cc1cccc(-n2c(C)nc3c(cnn3-c3ccc(F)cc3)c2=O)c1	-12.6%
CN(Cc1c(C(=O)N/N=C/c2cccc(O)c2)nnn1-c1nonc1N)C1CCCCC1	-2.25%
COc1ccc(CNC(=O)CN2CCN(S(=O)(=O)c3cccs3)CC2)cc1OC	1.64%
Cc1cc(C(=O)Nc2cccc(C)c2C)n(-c2ccccc2)n1	-11.7%
O=c1c2ccccc2nc2n1CCCCC2	-4.17%
CCOC(=O)CSc1nc2c(c(=O)[nH]c(=O)n2C)n1C/C=C(/C)Cl	-43.7%
O=C(Cc1ccc(Br)cc1)N1CCOCC1	13.6%
COc1ccc(C(=O)Nc2cc(Cl)ccc2Cl)c(OC)n1	-5.79%
O=C(c1sc2ccccc2c1Cl)N1CCN(c2ccc(F)cc2)CC1	-3.54%
COc1ccc(OC)c(CN2CCN(C(=O)c3cccc4ccccc34)CC2)c1.O=C(O)C(=O)O	-2.37%
COc1ccc2c(c1)NC(c1ccc(N(C)C)cc1)c1cccn1-2 (stereo not shown)	12.5%
CCCCCn1c(=O)c(C(=O)Nc2cccc(C)c2)c(O)c2ccccc21	20.7%
O=C(COc1ccccc1-c1ccccc1)NCc1ccco1	-28%
COc1cc(C2C(C#N)=C(N)N(c3cccnc3)C3=C2C(=O)CCC3)ccc1O (stereo not shown)	-12%

Compound	hERG current change (%, negative = inhibition) at 10uM
CCOC(=O)Nc1ccc2c(c1)ncn2C1CCCCC1	-8.98%
C=CCNC(=O)C1CC2Cn3c(nc4cc5ccccc5cc43)C2N1C (stereo not shown)	-16.2%
O=C(NCc1ccc2c(c1)OCO2)c1ccccc1	-4.18%
Br.C=CCn1c(=N)n(CC(=O)OCC)c2ccccc21	5.36%
COc1ccc(C(=O)C2CCCN(C(=O)c3cccnc3OC)C2)cc1F (stereo not shown)	-4.56%
O=C(CN1CCOCC1)NCC(=O)Nc1ccc(Br)cc1C(=O)c1ccccc1	-37.1%
CS(=O)(=O)N1CCN(C/C=C/c2ccccc2)CC1	7.98%
CCOc1ccc(CNS(=O)(=O)c2c(C)nc3sccn3c2=O)cc1OC	-66.1%
O=S(=O)(c1ccc(S(=O)(=O)N2CCN(C/C=C/c3ccccc3)CC2)cc1)N1CCCC1	11.6%
O=C1NC2=C(CCc3ccccc32)C(c2ccccc2)N1 (stereo not shown)	-20.8%
O=C(c1cc(-c2ccncc2)nc2ccccc12)N1CCN(S(=O)(=O)/C=C/c2ccccc2)CC1	-66.6%
O=C(CN1CCN(Cc2ccc(F)cc2)CC1)NCc1ccccc1	-27.5%
C/C(=N\Nc1nccnc1Cl)c1ccc([N+](=O)[O-])cc1	-4.09%
CCc1ccc(OCc2nnc(SCC(=O)NCc3ccco3)o2)cc1	-55.2%
N#Cc1cnn(-c2cccc(Cl)c2)c1N	11.6%
COc1cccc(C(=O)C2CCCN(Cc3cccc(OCCO)c3)C2)c1 (stereo not shown)	-48.7%
Cc1nnc(NC(=O)c2ccc(S(=O)(=O)N3CC(C)OC(C)C3)cc2)o1 (stereo not shown)	12.6%
CC1Cc2nc(SCC(=O)NCc3ccco3)n(-c3ccccc3)c(=O)c2S1 (stereo not shown)	-33.5%
COc1ccc(F)cc1C(=O)C1CCCN(C(=O)c2ocnc2C)C1 (stereo not shown)	-10.1%
CCn1ccnc1CNCc1ccc(OCC(O)CN(C)Cc2ccccc2)cc1 (stereo not shown)	-11.7%
COc1ccc(CNC(=S)Nc2ccc3nc(N4CCN(C)CC4)cc(C)c3c2)cc1	-51.1%

Compound	hERG current change (%, negative = inhibition) at 10uM
Cc1ccc(OCCn2c(C)nc3ccccc32)cc1	3.94%
CC(=O)Nc1ccc(S(=O)(=O)NNC(=O)c2cccc(Cl)c2)cc1	8.3%
COc1cc(/C=N/NC(=O)c2ccccn2)ccc1OC(=O)c1ccccc1Br	-1.22%
Cc1ccc2[nH]c(=O)c(C(c3nnnn3C3CCCC3)N(Cc3cccnc3)Cc3ccco3)cc2c1 (stereo not shown)	-5.71%
O=C(NCc1ccc(F)cc1)C(c1ccc(F)cc1)N(C(=O)c1csnn1)C1CC1 (stereo not shown)	9.3%
C#Cc1ccc(C(=O)NCc2ccc(N3CCCC3=O)cc2)cc1	20.2%
Fc1ccc(NCc2ccccc2F)cc1Cl	-139%
COCCn1c(SCC(=O)NCc2ccccc2)nnc1-c1ccco1	5.7%
O=c1[nH]c(CN2CCN(C/C=C/c3ccccc3)CC2)nc2ccccc12	-65.2%
CCn1c(C)c(C(C)=O)c(N2CCN(c3cccc(Cl)c3)CC2)nc1=S	-27.6%
COc1ccc(CNC(=O)CN(C(=O)c2csnn2)c2cccc3c2CCCC3)cc1	-14.9%
COc1ccccc1C(=O)N/C(=C\c1ccc(Br)cc1)C(=O)N1CCCC1	-48.6%
Cc1ccc(C)c(N2CCN(C(=O)C3CCCN(c4ncnc5c4nc4n5CCCCC4)C3)CC2)c1 (stereo not shown)	-33.6%
O=C1CCNc2c(Cl)cc(Cl)cc21	-2.74%
COc1ccccc1C(=O)Nc1ccnn1C1CCN(C(C)CSC)CC1 (stereo not shown)	-67%
CCc1nnc(NC(=O)CSc2ncc(-c3ccccc3)n2CC)s1	-17.9%
CCn1cc(CN2CCCC(C(=O)Nc3cccc(-c4cc5ccccc5[nH]4)c3)C2)cn1 (stereo not shown)	-6.49%
Cc1c(C#N)c(NC(=O)c2ccccc2)n(Cc2ccccc2)c1C	2.21%
COC(=O)c1c(-c2cccs2)csc1NC(=O)CSc1ncnc2sc(C)c(C)c12	0.474%
Cc1nnc(C)c2c(C)n(C(c3ccccc3)c3ccccc3)c(C)c12	-71.4%
CCCCn1c2ccc(F)cc2c2nnc(SCCN3CCOCC3)nc21	-55.4%

Compound	hERG current change (%, negative = inhibition) at 10uM
C/C(=N\NC(=O)C(O)c1ccccc1)c1ccc(Br)s1 (stereo not shown)	1.82%
Cc1cc(=O)n2ccsc2n1	3.28%
COCCn1c(C(C)C)nc2oc3ccccc3c(=O)c2c1=O	3.05%
CCN1CCCC1CNC(=O)c1ccc(Sc2ccc(F)cc2)c([N+](=O)[O-])c1 (stereo not shown)	-66.5%
O=C(/C=C/c1ccc([N+](=O)[O-])cc1)NCCSCc1ccco1	-61.3%
O=C(NCCNc1ccccc1[N+](=O)[O-])c1cc(F)c(F)cc1Cl	-52.1%
Cc1nc2c(c(=O)c3ccccc3n2C)c(=O)n1C1CCCCCC1	-0.582%
COc1ccc(-n2cccc2/C=C/[N+](=O)[O-])cc1	-50.4%
Fc1ccc(Nc2nnns2)cc1	18.2%
O=C(NCC1CCCO1)/C(=C\c1cccc([N+](=O)[O-])c1)NC(=O)c1ccccc1 (stereo not shown)	-33%
Nc1ncc(CN2CCCC(C(=O)Nc3ccc(-c4ccco4)cc3)C2)cn1 (stereo not shown)	-17.8%
NC(=O)c1cn(-c2ccccc2)nc1-c1cccnc1	-1.67%
COc1ccc(/C=C/C(=O)NCCc2ccc(S(N)(=O)=O)cc2)cc1	3.55%
COc1ccc(-c2cc(=O)oc3c(C)c(OCC(=O)Nc4cccnc4)ccc23)cc1	-11.6%
CC(=O)c1c(N2CCN(c3cccc(Cl)c3)CC2)nc(=S)n(-c2ccccc2)c1C	-68.8%
CCn1c(SCC(=O)Nc2ccc(N3CCOCC3)cc2)nnc1-c1ccc(OC)cc1	-14.8%
COc1cc2cc(Oc3ccc4ccc(=O)oc4c3)c(=O)oc2cc1OC(C)=O	0.234%
Cc1ccc(C(=O)Nc2cccc(C(F)(F)F)c2)cc1Nc1ncnc2nc[nH]c12	-60.2%
CN(Cc1ccccc1)Cc1nc2c(c(=O)n(C)c(=O)n2C)n1CCCc1ccccc1	-50.3%
